Results published in PubChem BioAssay (EPA / NIEHS).
The source made the active and inactive calls. The calls were made as follows: active = hit-call score of the fitted dose curve at least 0.9, where 1 is the maximum; inactive = score below 0.9.

Assays:
Conditions in all cases: mRNA level, 48 h; actives raise or lower the signal
[1] = read-out: Cytochrome P450 (CYP1A1), CYP1A1 (gene 1543); experiment: LTEA_HepaRG_CYP1A1: Life Technologies and Expression Analysis (LTEA) Assay for Cytochrome P450 (CYP1A1) using HepaRG (AID 2283454)
In short: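 Induction of CYP1A1 mRNA in a human hepatic cell line was measured 48 h after dosing, with 1 mM phenobarbital as induction positive control and 0.5% DMSO vehicle as baseline for bidirectional curve fitting.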

[2] = read-out: CFLAR gene, CFLAR (gene 8837); experiment: LTEA_HepaRG_CFLAR: Life Technologies and Expression Analysis (LTEA) Assay for CFLAR gene using HepaRG (AID 2283455)
In short: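 Gain- or loss-of-signal changes in CFLAR transcript were fitted bidirectionally relative to 0.5% DMSO. Cells (HepaRG, duplicate wells) were dosed for 48 h across eight half-log concentrations topping at 100 uM; quantitation by TaqMan qRT-PCR.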

[3] = read-out: Forkhead box O1 (FOXO1), FOXO1 (gene 2308); experiment: LTEA_HepaRG_FOXO1: Life Technologies and Expression Analysis (LTEA) Assay for Forkhead box O1 (FOXO1) using HepaRG (AID 2283456)
In short: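 Using one lot of HepaRG hepatic cells kept in 0.5% DMSO, the team applied test chemicals in duplicate, half-log dilutions from 100 uM, for 48 h. Expression, normalised to ACTB/GAPDH/POLR2A, was compared with vehicle in either direction.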

[4] = read-out: growth arrest and DNA damage 45 (GADD45A), GADD45A (gene 1647); experiment: LTEA_HepaRG_GADD45A: Life Technologies and Expression Analysis (LTEA) Assay for growth arrest and DNA damage 45 (GADD45A) using HepaRG (AID 2283458)
In short: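 HepaRG, 48 h exposure, 8 conc. (top 100 uM, half-log steps), 0.5% DMSO vehicle, duplicates. Read-out: qRT-PCR mRNA level, housekeeping-normalized (ACTB/GAPDH/POLR2A). Curves fit bidirectionally vs DMSO baseline.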

[5] = read-out: Forkhead box O3 (FOXO3), FOXO3 (gene 2309); experiment: LTEA_HepaRG_FOXO3: Life Technologies and Expression Analysis (LTEA) Assay for Forkhead box O3 (FOXO3) using HepaRG (AID 2283459)
In short: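 Gene-expression endpoint: FOXO3 transcript level by qRT-PCR in HepaRG cultures treated 48 h with chemicals up to 100 uM (half-log, 0.5% DMSO vehicle).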

[6] = read-out: growth arrest and DNA damage 45 (GADD45B), GADD45B (gene 4616); experiment: LTEA_HepaRG_GADD45B: Life Technologies and Expression Analysis (LTEA) Assay for growth arrest and DNA damage 45 (GADD45B) using HepaRG (AID 2283461)
In short: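 Values are bidirectional concentration-response fits against 0.5% DMSO controls. Underlying data: qRT-PCR mRNA levels in human HepaRG liver cells treated 48 h in serum-free induction medium, eight concentrations topping at 100 uM.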

[7] = read-out: ABC Transporter (ABCC3), ABCC3 (gene 8714); experiment: LTEA_HepaRG_ABCC3: Life Technologies and Expression Analysis (LTEA) Assay for ABC Transporter (ABCC3) using HepaRG (AID 2283462)
In short: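 Differentiated HepaRG liver cells receive test chemicals at eight concentrations (max 100 uM) for 48 h. Expression of ABCC3 is quantified by qRT-PCR against ACTB, GAPDH and POLR2A, and activity is fitted in both directions against the DMSO control.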

[8] = read-out: ABC Transporter (ABCB11), ABCB11 (gene 8647); experiment: LTEA_HepaRG_ABCB11: Life Technologies and Expression Analysis (LTEA) Assay for ABC Transporter (ABCB11) using HepaRG (AID 2283463)
In short: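 Using HepaRG cultures held in 0.5% DMSO, chemicals were tested at half-log dilutions from 100 uM for 48 h. Induction or suppression of ABCB11 mRNA, normalized to ACTB, GAPDH and POLR2A, was fitted bidirectionally against vehicle.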

[9] = read-out: ABC Transporter (ABCC2), ABCC2 (gene 1244); experiment: LTEA_HepaRG_ABCC2: Life Technologies and Expression Analysis (LTEA) Assay for ABC Transporter (ABCC2) using HepaRG (AID 2283464)
In short: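 Gene expression of ABCC2 was determined by qRT-PCR in HepaRG cells exposed 48 h to chemicals (highest 100 uM, half-log dilutions). Activity was fitted in both directions relative to 0.5% DMSO vehicle.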

[10] = read-out: Broad substrate specificity ATP-binding cassette transporter ABCG2 (Homo sapiens) (UniProt Q9UNQ0); experiment: LTEA_HepaRG_ABCG2: Life Technologies and Expression Analysis (LTEA) Assay for ABC Transporter (ABCG2) using HepaRG (AID 2283465)
In short: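 Gene expression of ABCG2 in HepaRG liver cells is quantified by qRT-PCR following 48 h exposure across an eight-point series topping at 100 uM. Values come from bidirectional fitting relative to DMSO vehicle.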

[11] = read-out: ATP-citrate lyase (ACLY), ACLY (gene 47); experiment: LTEA_HepaRG_ACLY: Life Technologies and Expression Analysis (LTEA) Assay for ATP-citrate lyase (ACLY) using HepaRG (AID 2283466)
In short: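 ACLY expression changes in human HepaRG liver cells are quantified by qRT-PCR after 48 h exposure to test chemicals (maximum 100 uM, half-log steps). Values are fitted in both directions relative to 0.5% DMSO vehicle.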

[12] = read-out: Peroxisomal acyl-coenzyme A oxidase 1 (ACOX1) gene, ACOX1 (gene 51); experiment: LTEA_HepaRG_ACOX1: Life Technologies and Expression Analysis (LTEA) Assay for Peroxisomal acyl-coenzyme A oxidase 1 (ACOX1) gene using HepaRG (AID 2283467)
In short: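 Human HepaRG hepatic cultures, 48 h treatment with test chemicals up to 100 uM. ACOX1 expression read by qRT-PCR relative to 0.5% DMSO vehicle.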

[13] = read-out: Alkaline Phosphatase, Placental (ALPP) gene, ALPP (gene 250); experiment: LTEA_HepaRG_ALPP: Life Technologies and Expression Analysis (LTEA) Assay for Alkaline Phosphatase, Placental (ALPP) gene using HepaRG (AID 2283468)
In short: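 Expression of ALPP was quantified by qRT-PCR against three housekeeping genes in human HepaRG cultures treated for 48 h with an eight-point concentration series up to 100 uM. Activity in either direction was fitted relative to 0.5% DMSO.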

[14] = read-out: Bcl-2 (BAD) gene, BAD (gene 572); experiment: LTEA_HepaRG_BAD: Life Technologies and Expression Analysis (LTEA) Assay for Bcl-2 (BAD) gene using HepaRG (AID 2283469)
In short: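 Activity values reflect up- or down-regulation of BAD mRNA in human HepaRG hepatic cells treated 48 h in serum-free medium, with eight-point half-log dosing capped at 100 uM and 0.5% DMSO vehicle.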

[15] = read-out: Bcl-2 (BAX) gene, BAX (gene 581); experiment: LTEA_HepaRG_BAX: Life Technologies and Expression Analysis (LTEA) Assay for Bcl-2 (BAX) gene using HepaRG (AID 2283470)
In short: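 qRT-PCR read-out of BAX mRNA, normalized to three housekeeping genes, after 48 h chemical exposure of human HepaRG cells in serum-free induction medium; eight-point half-log series, top 100 uM, 0.5% DMSO vehicle; bidirectional fit versus DMSO.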

[16] = read-out: Alpha-fetoprotein (AFP) gene, AFP (gene 174); experiment: LTEA_HepaRG_AFP: Life Technologies and Expression Analysis (LTEA) Assay for Alpha-fetoprotein (AFP) gene using HepaRG (AID 2283472);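 as to AC50: AFP transcript by TaqMan qRT-PCR normalized to ACTB GAPDH and POLR2A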
In short: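 qRT-PCR (Fluidigm TaqMan) readout of AFP transcript, normalized to three housekeeping genes, fitted bidirectionally against 0.5% DMSO baseline. HepaRG cells received chemicals for 48 h in serum-free induction medium, top concentration 100 uM, half-log steps.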

[17] = read-out: BCL2L11 (gene 10018); experiment: LTEA_HepaRG_BCL2L11: Life Technologies and Expression Analysis (LTEA) Assay for Bcl-2 (BCL2L11) gene using HepaRG (AID 2283473)
In short: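 Cells were plated, cultured 48 h, switched to serum-free induction medium, then dosed in duplicate for 48 h at eight half-log concentrations up to 100 uM. Lysates underwent RNA isolation and TaqMan qRT-PCR; gain or loss versus DMSO was fitted.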

[18] = read-out: ABC Transporter (ABCB1), ABCB1 (gene 5243); experiment: LTEA_HepaRG_ABCB1: Life Technologies and Expression Analysis (LTEA) Assay for ABC Transporter (ABCB1) using HepaRG (AID 2283460)
In short: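 Human liver HepaRG line treated 48 h with up to 100 uM compound (eight half-log points, 0.5% DMSO); ABCB1 mRNA change fitted bidirectionally against DMSO controls.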

[19] = read-out: adenosine kinase (ADK) gene, ADK (gene 132); experiment: LTEA_HepaRG_ADK: Life Technologies and Expression Analysis (LTEA) Assay for adenosine kinase (ADK) gene using HepaRG (AID 2283471)
In short: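 Differentiated HepaRG cells dosed 48 h in serum-free induction medium, 0.5% DMSO vehicle, eight half-log concentrations from 100 uM, in duplicate. ADK mRNA by TaqMan qRT-PCR normalised to ACTB, GAPDH, POLR2A; bidirectional fit versus DMSO.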

Measured: AC50

Sequence of Broad substrate specificity ATP-binding cassette transporter ABCG2 (Homo sapiens) (Q9UNQ0 whole entry, looked up): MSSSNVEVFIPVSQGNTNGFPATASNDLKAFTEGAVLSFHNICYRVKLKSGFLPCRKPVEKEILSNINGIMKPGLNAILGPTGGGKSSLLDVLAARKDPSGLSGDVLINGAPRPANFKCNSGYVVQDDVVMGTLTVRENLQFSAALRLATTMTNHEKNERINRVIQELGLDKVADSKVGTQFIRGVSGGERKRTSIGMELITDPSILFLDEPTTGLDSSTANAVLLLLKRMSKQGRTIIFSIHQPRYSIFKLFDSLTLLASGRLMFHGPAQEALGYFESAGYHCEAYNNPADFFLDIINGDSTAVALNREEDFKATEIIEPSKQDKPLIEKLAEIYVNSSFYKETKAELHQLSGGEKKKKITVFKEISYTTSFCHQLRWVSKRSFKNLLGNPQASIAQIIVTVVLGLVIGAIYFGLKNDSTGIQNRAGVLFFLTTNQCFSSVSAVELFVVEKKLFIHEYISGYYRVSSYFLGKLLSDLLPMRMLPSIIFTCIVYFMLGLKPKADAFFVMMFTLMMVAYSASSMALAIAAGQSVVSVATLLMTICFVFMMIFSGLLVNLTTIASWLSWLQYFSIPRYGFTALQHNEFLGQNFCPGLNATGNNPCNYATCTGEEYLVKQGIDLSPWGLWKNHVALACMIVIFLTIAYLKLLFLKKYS

CCCCCCC(CCCCCCCCCCC(=O)OCC(COC(C)=O)OC(C)=O)OC(C)=O (configuration not stated)
inactive: [1] | [2] | [3] | [4] | [5] | [6] | [7] | [8] | [9] | [10] | [11] | [12] | [13] | [14] | [15] | [16] | [17]

O=C(O)c1cccnc1
inactive: [1] | [2] | [3] | [5] | [18] | [6] | [7] | [8] | [9] | [10] | [11] | [12] | [13] | [14] | [15] | [16] | [17]

NC1CCCCC1
inactive: [1] | [2] | [3] | [5] | [18] | [6] | [7] | [8] | [9] | [10] | [11] | [12] | [13] | [14] | [15] | [19] | [16] | [17]

CCCCCCCCCCCCCCOS(=O)(=O)O
active: [1] 72.7 µM | [16] 50 µM
inactive: [2] | [3] | [5] | [18] | [6] | [7] | [8] | [9] | [10] | [11] | [12] | [13] | [14] | [15] | [19] | [17]

CC(=O)OCC(COC(C)=O)OC(C)=O
inactive: [2] | [3] | [5] | [18] | [6] | [7] | [8] | [9] | [10] | [11] | [12] | [13] | [14] | [15] | [19] | [16] | [17]
active: [1] 12 µM

CO[C@@H]1COCC[C@@H]1N[C@@H]1CC[C@@](C(=O)N2CCc3ncc(C(F)(F)F)cc3C2)(C(C)C)C1
inactive: [1] | [2] | [3] | [5] | [18] | [6] | [7] | [8] | [9] | [10] | [11] | [12] | [13] | [14] | [15] | [16] | [17]

CCCCCCCC(=O)OC
inactive: [1] | [2] | [3] | [4] | [5] | [6] | [7] | [8] | [9] | [10] | [11] | [12] | [13] | [14] | [15] | [16] | [17]
